MITF primary: inhibitors of human MITF; AlphaScreen MITF homodimerization, bead proximity signal; inhibition, % at 2.6 µM; 650,000 compounds, 0.91% hits; AID 1259374; in the data active = inhibition above about 50%;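 note: 0% = vehicle wells with protein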
TEAD-YAP inh: TEAD-YAP interaction inhibition | HEK-TIYL cells, TEAD-Gal4/YAP UAS-luciferase luminescence | 640,000 compounds, 1.4% hits | inhibition, % at 9.12 µM | AID 1259422; in the data active = inhibition above about 32%;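 note: 0% = median of test compound wells and 100% = reference inhibitor wells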
FBW7 act: activators of human E3 ligase FBW7; Q969H0; AlphaScreen FBW7–phospho-cyclin E peptide binding, activator screen; normalized activity (activation), % at 26.1 µM; 650,000 compounds, 0.13% hits; in the data active = normalized activity above about 1.9%;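 note: purified mutant Fbw7 with reduced substrate affinity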
Target sequence (Q969H0 whole entry, looked up): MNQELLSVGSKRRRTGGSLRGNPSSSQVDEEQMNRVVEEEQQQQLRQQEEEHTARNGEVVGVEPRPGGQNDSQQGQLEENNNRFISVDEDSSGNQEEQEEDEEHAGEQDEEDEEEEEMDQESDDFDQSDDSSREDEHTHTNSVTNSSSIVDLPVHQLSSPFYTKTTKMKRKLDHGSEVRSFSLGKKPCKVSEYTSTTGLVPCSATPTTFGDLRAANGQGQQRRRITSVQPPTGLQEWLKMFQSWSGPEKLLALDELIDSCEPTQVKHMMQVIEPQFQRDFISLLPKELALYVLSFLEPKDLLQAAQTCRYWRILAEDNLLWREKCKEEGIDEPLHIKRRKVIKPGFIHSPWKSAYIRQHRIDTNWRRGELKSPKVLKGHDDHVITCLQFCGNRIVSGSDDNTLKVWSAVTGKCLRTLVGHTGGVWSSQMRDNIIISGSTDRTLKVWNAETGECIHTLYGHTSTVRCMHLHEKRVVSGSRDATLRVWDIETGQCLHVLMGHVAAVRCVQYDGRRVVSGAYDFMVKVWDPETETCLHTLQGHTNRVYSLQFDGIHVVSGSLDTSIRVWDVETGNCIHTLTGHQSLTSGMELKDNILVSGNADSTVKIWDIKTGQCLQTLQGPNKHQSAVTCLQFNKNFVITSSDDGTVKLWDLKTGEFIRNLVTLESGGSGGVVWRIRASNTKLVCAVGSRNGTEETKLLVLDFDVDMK
GPR151 activ: activates the human receptor GPR151; Q8TDV0; PathHunter beta-arrestin GPR151 cells, luminescence; activation, % at 11.2 µM; 650,000 compounds, 1% hits; AID 1508602; in the data active = activation above about 4.9%;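 note: 0% = median of compound wells and 100% = cells with positive control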
MITF inh conf: human MITF inhibition, confirmation | shares compounds with MITF primary | AlphaScreen MITF homodimerization, biotin/His-MITF beads | inhibition, % at 2.6 µM | 4,700 compounds, 16% hits | AID 1259372;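 active = inhibition above a cutoff derived from the DMSO control wells, cut at about 28% in these data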;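 note: 0% = MITF dimer wells with DMSO only; inhibitors lower the bead chemiluminescence by keeping MITF from dimerizing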
AS interf DR: counter-screen: compounds optically interfering with AlphaScreen; AID 1259373; 480 compounds, 6% hits; shares compounds with MITF primary; IC50, µM; AlphaScreen optical interference counterscreen, cell-free; call rule not given here
AS interf ctr: AlphaScreen optical interference, counter-screen | LysRS AlphaScreen counterscreen, signal interference, triplicate | AID 1259376 | inhibition, % at 2.6 µM | shares compounds with MITF primary | 4,700 compounds, 7.6% hits;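 active = inhibition above a cutoff derived from the DMSO control wells, cut at about 30% in these data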
An asterisk follows results filed as active; · = no result given. Compounds with a hit are over-represented: about 3.5% of the library has one in this group of screens.

SMILES | MITF primary | TEAD-YAP inh | FBW7 act | GPR151 activ | MITF inh conf | AS interf ctr | others
O=C(Cc1ccccc1)N1CCN(Cc2cccc(F)c2)CC1 | 54* | 3 | 0 | 1 | -2 | 13
CC(=O)OC1(C(=O)O)c2ccccc2-c2ccccc21 | 10 | 3 | 0 | 0 | · | ·
CCC(C)N1CCN(Cc2ccccc2C)CC1 (stereo not given) | 83* | 3 | 0 | 0 | 15 | 21
Cc1ccc(C)c(NC2=NC(C)(C)CS2)c1 | -8 | -10 | 0 | 3 | · | ·
O=C(NC1CCC(O)CC1)c1ccc(CN2CC=C(c3ccc(F)cc3)CC2)[nH]c1=O (stereo not given) | 12 | -2 | 0 | 0 | · | ·
CN1CCN(Cc2ccccc2O)CC1 | 1 | 18 | 0 | 2 | · | ·
Cc1cc(C)cc(-n2c(/C=C\c3ccc(F)cc3)nc3ccccc3c2=O)c1 | -13 | 5 | 0 | 1 | · | ·
CCCCOc1ccc(S(=O)(=O)N(CCCl)CCCl)cc1 | -25 | 0 | 1 | 0 | · | ·
Cc1noc(C)c1CC(=O)N1CCCC(N2CCOCC2)C1 (stereo not given) | -1 | 2 | 0 | 1 | · | ·
COC(=O)c1ccc(-c2ccc(/C=C3\C(=O)NC(=O)N(Cc4ccccc4)C3=O)o2)cc1 | 2 | -31 | 0 | 0 | · | ·
COc1ccc(CN2CCN(CC(C)(C)C)C(CCO)C2)c(F)c1 (stereo not given) | 5 | 2 | 0 | 0 | · | ·
NCCc1c[nH]c2ccc(OCC(=O)O)cc12 | -7 | 8 | 0 | 0 | · | ·
COc1cccc(CN2CCN(Cc3ccc(F)cc3)CC2)c1 | 72* | -18 | 0 | -1 | 10 | 14
CCOC(=O)c1c(C)n(Cc2ccccc2)c2ccc(OCC(O)Cn3c(C)nc4ccccc43)cc12 (stereo not given) | -14 | 0 | 0 | -1 | · | ·
O=C1NC(=O)C(=Cc2ccc(C(=O)O)cc2)C(=O)N1 | 6 | 3 | -1 | 0 | · | ·
CCN(CC)CCc1c(C)[nH]c(C=O)c1C | -15 | -4 | 0 | -2 | · | ·
COc1ccc(CN2CCN(Cc3ccccc3C)CC2)cc1 | 75* | -7 | 0 | 1 | -3 | 10
Nn1c(Cn2c[n+]([N-][N+](=O)[O-])cn2)nnc1Cn1c[n+]([N-][N+](=O)[O-])cn1 | 3 | 2 | 0 | 0 | · | ·
CCc1ccc(CN2CCN(Cc3ccccc3OC)CC2)cc1 | 72* | -3 | 0 | 0 | 16 | 18
Cc1ccc(OCC(=O)N2CCN(Cc3cccc(C)c3)CC2)cc1 | 51* | 8 | 0 | 0 | 1 | 3
CCc1ccc(CN2CCN(Cc3ccccc3F)CC2)cc1 | 71* | -5 | 0 | 0 | -3 | 0
OCCN1CCN(Cc2cccc(Br)c2)CC1 | 91* | 7 | 0 | 0 | 0 | 1
COc1ccc(CCNC2C3CC4CC(C3)CC2C4)cc1 (stereo not given) | 0 | 9 | 0 | 1 | · | ·
Cc1ccc(CN2CCN(Cc3ccccc3C)CC2)cc1 | 56* | 14 | 0 | 0 | -12 | -5
COc1ccc2[nH]c(C)c(CCNCc3cccc(OC)c3OC)c2c1 | 52* | 13 | 0 | 1 | 3 | 6
SMILES | MITF primary | TEAD-YAP inh | FBW7 act | GPR151 activ | MITF inh conf | AS interf ctr | others
Cc1cccc(CN2CCN(Cc3ccccc3Cl)CC2)c1 | 51* | -2 | 0 | 0 | 10 | 15
Fc1ccccc1CN1CCN(Cc2ccccc2Cl)CC1 | 65* | 7 | 0 | 1 | 5 | 18
COCC1CCCN(CC(=O)Nc2cccnc2)C1 (stereo not given) | 75* | -5 | 0 | -1 | 11 | 14
Fc1ccc(CN2CCN(Cc3ccc(F)cc3)CC2)cc1 | 74* | 4 | 0 | 0 | 9 | -7
O=c1c2cc(F)ccc2nc(N2CCCCC2)n1-c1ccc(Cl)cc1Cl | -7 | -10 | 0 | 0 | · | ·
O=C(Cc1ccc(Cl)cc1)N1CCN(Cc2ccccc2)CC1 | 1 | -7 | 0 | 2 | · | ·
COc1ccc2oc3c(c2c1)NC(=O)CN=C3c1ccc(F)cc1 | 20 | 1 | 0 | -2 | · | ·
CC1CC(C)CN(C(=O)CN2C3CCC2CC(O)(c2cccnc2)C3)C1 (stereo not given) | 0 | 4 | 0 | -1 | · | ·
CCOc1cccc(OCC)c2c(C)nc(C)c1-2 | 76* | 8 | 0 | 2 | 82* | -2
COc1ccccc1CCNCc1ccccc1OC | 52* | -7 | 0 | 0 | 2 | -8
O=C(CN1CCCCCC1)c1ccccc1 | -14 | 0 | 0 | 0 | · | ·
COc1cc(C)c(CN2CCN(CCO)CC2)cc1C | 51* | 2 | 0 | 1 | 2 | 5
Cc1cccc(N2CCN(C(=O)CCc3nc(C4=CCN(C)CC4)no3)CC2C)c1 (stereo not given) | 24 | 13 | 4.1* | 0 | · | ·
O=C(Cc1ccccc1)N1CCN(Cc2cccnc2)CC1 | 69* | 1 | 0 | 0 | -1 | -3
COc1ccc(CCN)c2ccccc12 | 9 | 16 | 0 | -1 | · | ·
CCOc1ccc(C=C2C(=O)NC(=S)NC2=O)cc1OCC | 5 | 4 | 0 | -1 | · | ·
Cc1ccc(C2=NCC(=O)Nc3c2oc2ccccc32)cc1 | 7 | 15 | 0 | 0 | · | ·
COc1ccc(OC)c(CN2CCN(C(=O)COc3ccc(Br)cc3)CC2)c1 | 80* | -1 | 0 | 3 | -13 | -2
O=C1/C(=C/c2ccc(C(F)(F)F)cc2)N2CCC1CC2 | 6 | 3 | 0 | -1 | · | ·
Cc1ccc(CN2CCN(Cc3ccc(Cl)cc3)CC2)cc1 | 83* | -7 | 0 | -1 | -6 | -5
COS(=O)(=O)c1ccc(N2CCCC2=O)cc1 (tested in a mixture with another compound) | 0 | -14 | 0 | 0 | · | ·
CCOC(=O)N1CCC(NC(=O)CCc2nc(C3=CCN(C)CC3)no2)CC1 | 53* | 7 | 0 | -1 | 35* | 15 | AS interf DR=>6.5
CC(C)N1CCN(Cc2cccnc2)CC1 | 74* | 13 | 0 | 0 | 4 | 7
O=C1NC(=S)N(c2ccc(Cl)cc2)C(=O)/C1=C/c1ccco1 | 33 | 17 | 0 | -1 | · | ·
Cc1cccc(CN2CCN(C(=O)COc3ccc(Br)cc3)CC2)c1 | 40 | 14 | 0 | 1 | · | ·
SMILES | MITF primary | TEAD-YAP inh | FBW7 act | GPR151 activ | MITF inh conf | AS interf ctr | others
CCSc1ccccc1[N+]1=C(C)CCCC1 | -2 | -1 | 1 | -1 | · | ·
CN1CCN(Cc2ccccc2F)CC1 | 52* | 9 | 0 | 0 | 1 | 1
O=[N+]([O-])c1ccc(N2CCNCC2)cc1NCCO | 3 | -25 | 0 | 0 | · | ·
CCOC(=O)C1C2NC(=S)N(c3ccc(F)cc3)C1(C)Oc1ccc(Br)cc12 (stereo not given) | 11 | 13 | 0 | 1 | · | ·
O=c1c2ccccc2nc(-c2ccccc2)n1-c1ccccc1O | 68* | 12 | 0 | 0 | 32* | -6 | AS interf DR=>6.5
O=[N+]([O-])c1ccccc1CN1CCN(Cc2ccc(F)cc2)CC1 | 68* | -23 | 0 | 0 | 16 | 18

Bioassay records as filed in PubChem.
